Bioassay records deposited in PubChem by National Center for Advancing Translational Sciences (NCATS).
DT40 TDP1 CPT – DT40-hTDP1 cell growth loss with CPT | AID 686979 | Potency, µM (highest dose often 46.2 µM), inactives show at the highest dose activity change, negative = growth inhibition, actives largely listed as inhibitors | actives 12% (n = 420,000) | chicken DT40 Tdp1-/-;hTDP1 cells + 20 nM CPT, ATP luminescence, 48 h; also: potency is read from the fitted curve at half-maximal effect; nearly all actives have a fitted effect of over 55% in size
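Cell growth measured by CellTiter-Glo luminescence after a minimum 48 h, 37 C compound exposure with 20 nM CPT in Tdp1-knockout DT40 cells stably expressing hTDP1, seeded 400/well; qHTS titration format.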
TDP1 cell noCPT – qHTS for Inhibitors of human tyrosyl-DNA phosphodiesterase 1 (TDP1): qHTS in cells in absence of CPT. AID 686978, 2013. DT40 Tdp1-/- hTDP1 cells, no CPT, ATP luminescence, 48 h. Potency, µM (titrated, usually from 46.2 µM), inactives show at the top dose activity change, negative = growth inhibition, usual class: inhibitors. actives 15% (n = 420,000); also: potency is read from the fitted curve at half-maximal effect; nearly all actives have a fitted effect of over 55% in size
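DT40 Tdp1-/-;hTDP1 cells, no CPT (DMSO vehicle only), 400 cells/well; compounds pin-transferred; ≥48 hr, 37 °C; CellTiter-Glo 30 min RT dark, luminescence read.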
IL-1B inflam inh – blocks inflammasome-driven IL-1 beta release | THP-1 LPS/ATP IL-1B secretion, AlphaLISA, 16 h; stronger effect = lower value | activity change, % at 57.5 µM | actives 4.7% (n = 360,000) | AID 743279; in the data active = activity change below about -50%; inconclusive = mostly about -30% to -49%
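Secreted IL-1B measured by AlphaLISA bead assay after 16 h compound exposure of THP-1 cells; compounds (final up to 57.5 uM) added 1 h before LPS (250 ng/mL) and ATP (1.25 mM) stimulation; lower signal means less secretion.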
HT1080NT lethal – kills 2HG-producing HT-1080-NT fibrosarcoma cells; actives 1.6% (n = 360,000); HT-1080-NT fibrosarcoma viability, CellTiter-Glo ATP luminescence, 48 h; AID 686970; Potency, µM (doses to about 46.1 µM), without a hit: at the highest dose activity, negative = less viability, most hits filed as cytotoxic;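 also: NT is the 2HG producing partner of a matched IDH1 knockdown line; potency is read from the fitted curve at half-maximal effect; 0% = DMSO-treated cells and -100% = media-only wells without cells; nearly all actives have a fitted effect of over 55% in size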
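Toxicity toward the 2HG-producing NT line was scored as %Activity, normalised to DMSO and no-cell wells, from CellTiter-Glo luminescence after 48 hours' treatment.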
ELG1 repair inh – blocks ELG1-dependent DNA repair in HEK293T cells. HEK293T ELG1-luciferase reporter, luminescence, 16 h; DNA damage induced by 5-fluorouridine. actives 2.3% (n = 330,000). Potency, µM (top dose mostly 46.1 µM), for inactives: at the top dose activity change, negative = inhibition, usual class: inhibitors; also: potency is read from the fitted curve at half-maximal effect; nearly all actives have a fitted effect of over 55% in size
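DMSO vehicle served as the neutral condition. Each well held 2,000 cells given 5-fluorouridine plus compound; after 16 hr at 37 °C/5% CO2, ONE-Glo was added and luciferase measured 30 min later.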
HT1080 IDH1KD tx – kills HT-1080 cells with IDH1 knockdown. HT-1080 IDH1 knockdown viability, ATP luminescence, 48 h. Potency, µM (series often up to 46.1 µM), for the others: at the top dose activity, negative = toxicity, actives largely listed as cytotoxic. actives 2% (n = 360,000). AID 686971;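 also: potency is read from the fitted curve at half-maximal effect; 0% = DMSO wells and -100% = cell-free medium wells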
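IDH1KD HT-1080 cells, 750/well, RPMI + 5% FBS; compound pinned after 2 h settling; 48 h, 37 °C; CellTiter-Glo luminescence; % activity normalised to DMSO and no-cell wells; curves fitted, classed by r2 and efficacy.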
The depositor's hits bear a star; ? = inconclusive; · = not tested or not shown; [ ] = another dose, or the depositor's remark. This is a sample that favours compounds with a hit; in the whole collection about 19% have one here. Unless noted, calls follow the shape of the dose curve; as a rule, active = well fitted curve in the direction sought with a large enough effect; inconclusive = small, poorly fitted or top-dose-only effect, or another doubt; inactive = no such curve, though single readings can be large; an effect the other way counts as inactive or inconclusive. Unless noted, % is scaled to controls: 0 for no effect and ±100 for the full control effect.

SMILES	DT40 TDP1 CPT	TDP1 cell noCPT	IL-1B inflam inh	HT1080NT lethal	ELG1 repair inh	HT1080 IDH1KD tx
COc1ccccc1NC(=O)Cn1c(C)cc(=O)c2cccc(OC)c21	2.91µM*	4.61µM*	?	?	?	?
Cc1ccc(C)c(N2CCN(S(=O)(=O)c3cc(C(=O)Nc4cc(Cl)cc(Cl)c4)ccc3F)CC2)c1	11.6µM*	16.4µM*	·	·	·	·
COCc1cc(CN2CCCC2)c(O)c2ncccc12	0.651µM*	0.82µM*	100.7	1.12µM*	?	0.631µM*
CCOC(=O)N1CCN(S(=O)(=O)c2ccc(C(=O)N(CCCN(C)C)c3nc4c(C)c(C)ccc4s3)cc2)CC1	?	?	?	-14.6%	-4.9%	-1.4%
Cc1ccc(N2CCN(C(=O)C3CCN(S(=O)(=O)c4cccc5nsnc45)CC3)CC2C)cc1 (stereo not given)	?	16.4µM*	-14.8	25.8%	·	9.0%
O=C(NC12CC3CC(CC(C3)C1)C2)C1CCCN1C(=O)Nc1ccccc1 (stereo not given)	-0.2%	-2.5%	4.3	7.1%	8.6%	5.7%
COc1cccc(-c2ccnc(-n3ncc(C(=O)NCC4(N5CCCCC5)CCCC4)c3C)n2)c1	10.2%[9.04 µM]	-17.3%	·	·	·	·
COc1ccc(COc2cc(-c3cccc(OC)c3)nc3ccc(NC(=O)c4cccnc4)cc23)cc1	?	?	17.8	?	2.91µM*	?
CCNc1nc2c(c(=O)n(C)c(=O)n2C)n1Cc1ccc(F)cc1	2.06µM*	1.03µM*	·	·	·	·
CCc1nc2c(OCc3cc(Cl)cc(Cl)c3)cccn2c1N(C)C(=O)CC(C)C	25.9µM*	?	-28.1	?	·	?
COc1ccc(N(CC(=O)NCCc2ccccc2)S(=O)(=O)c2ccccc2)c(OC)c1	20.6µM*	20.6µM*	·	·	·	·
CCN(CC)CCN1C(=O)c2oc3ccccc3c(=O)c2C1c1cccc(Br)c1 (stereo not given)	-7.4%	0.5%	-15.5	-8.5%	4.0%	-1.5%
COc1ccc(CNn2c(-c3ccccc3F)nc3ccccc3c2=O)cc1OC	?	18.4µM*	0.0	-0.5%	-11.7%	1.7%
CCOc1ccc(NC(=O)Cn2c(=O)oc3cc(Cl)ccc32)cc1	?	?	-14.1	10.7%	4.3%	-0.1%
Cc1cccc(NC(=O)c2cc(Cl)ccc2[N+](=O)[O-])c1	?	-22.1%	-1.8	5.4%	-4.5%	-5.2%
Cc1ccc(NC(=O)C2(c3ccccc3)CCCC2)nc1	?	14.6µM*	17.2	-0.6%	·	3.1%
Cn1c(=O)c2c(nc(NCCNC(=O)c3ccco3)n2Cc2ccc(F)cc2)n(C)c1=O	-16.0%	?	49.4	-15.5%	?	1.2%
CCOC(=O)/C(=C/c1c(C)n(C)c2ccc([N+](=O)[O-])cc12)C(C)=O	?	9.2µM*	-104.5*	16.4µM*	13µM*	?
CN1CCN(c2ccc(S(=O)(=O)N3CCCCC3)cc2NC(=O)COc2ccc(F)cc2)CC1	?	?	?	1.5%	-20.6%	-15.4%
O=S(=O)(c1ccc(SCc2c(F)cccc2Cl)nc1)N1CCCC1	?	?	11.4	-1.4%	·	-5.4%
CCc1cc2c(c(CC)n1)CCC(=O)N2Cc1ccc(-c2ccccc2-c2nn[nH]n2)cc1	9.6%	-3.3%	·	·	·	·
Cc1ccn2cc(-c3cccc(S(=O)(=O)N4CCCC4)c3)nc2c1	18.4µM*	23.1µM*	-61.0*	-7.3%	-6.1%	-2.8%
CN(Cc1nc(-c2ccncc2)no1)S(=O)(=O)c1ccc(Cl)cc1	?	?	6.5	3.3%	?	-12.5%
COc1ccc(Cl)cc1NC(=O)c1cc(-c2ccc3c(c2)OCO3)on1	-4.2%	-5.6%	·	·	·	·
Cc1cc(C)cc(C(=O)N(Cc2ccco2)c2c(N)n(Cc3ccccc3)c(=O)[nH]c2=O)c1	1.2%	2.5%	-18.0	4.7%	0.5%	18.2%
SMILES	DT40 TDP1 CPT	TDP1 cell noCPT	IL-1B inflam inh	HT1080NT lethal	ELG1 repair inh	HT1080 IDH1KD tx
COc1ccc(OC)c(NC(=O)c2cccc(S(=O)(=O)N(Cc3ccccc3)c3ccccc3OC)c2)c1	6.51µM*	?	7.2	7.2%	-0.9%	13.0%
CCc1nnc(SCC(=O)Nc2ccccc2)nc1CC	2.9%	-7.4%	12.2	12.2%	-5.5%	-2.8%
O=C(CC1C(=O)NCCN1Cc1ccc(Cl)c(F)c1)NC1CCCCC1 (stereo not given)	0.8%	5.4%	6.7	4.8%	-5.3%	11.1%
O=S(=O)(NNc1ncc(C(F)(F)F)cc1Cl)c1ccc(F)cc1F	?	20.6µM*	4.1	-1.2%	-9.5%	-0.7%
CN(Cc1c(C(=O)N/N=C/c2ccc(O)cc2)nnn1-c1nonc1N)c1ccccc1	-6.1%	-1.0%	-11.8	-18.1%	-4.2%	-6.3%
O=C(Cc1cccs1)NCc1ccc(F)cc1	7.6%	-0.4%	-1.2	9.1%	?	2.6%
NC(=O)c1ccc(N2CCN(c3ccccc3F)CC2)c([N+](=O)[O-])c1	-4.2%	?	-6.7	6.1%	?	18.2%
Cc1ccc2nc(C(=O)N3CCc4c([nH]c5ccccc45)C3c3ccccn3)cn2c1 (stereo not given)	?	20.6µM*	-59.5*	-18.3%	9.3%	-0.6%
CC1(C(=O)NC2CCCCC2)CCC(=O)N1CC(F)(F)F (stereo not given)	-0.9%	19.6%	5.9	22.8%	·	16.0%
O=C(Nc1nc2ccccc2s1)c1ccc(N2CCCCC2)c([N+](=O)[O-])c1	23.1µM*	14.6µM*	-10.6	-20.4%	?	-9.5%
Cc1ccc(CSc2ncc(Cl)c(C(=O)Nc3nnc(C)s3)n2)cc1	-6.0%	-19.9%	·	·	·	·
COc1ccc2c(C(=O)c3ccc(C)cc3)n(Cc3ccc(C(N)=O)cc3)[n+]([O-])c2c1	?	-24.6%	2.9	3.5%	?	2.1%
CC(NC(=O)C1CCN(S(=O)(=O)c2ccc(Br)s2)CC1)c1ccccc1 (stereo not given)	?	-28.5%	?	-0.5%	?	-0.3%
COc1cccc(NC(CNS(=O)(=O)c2ccc(Cl)cc2)c2ccccc2)c1 (stereo not given)	?	16.4µM*	·	·	·	·
Clc1ccccc1N1CCN(c2ncnc3c2c(-c2ccccc2)cn3-c2ccccc2)CC1	?	20.6µM*	·	·	·	·
CC(C)c1ccccc1OCCCCCNCCO	?	?	-54.2*	?	0.0%	11.5%[9.24 µM]
